The values that follow come from PubChem BioAssay (Tox21).

Values joined by “and” are separate entries in the source; they are usually repeats but may differ in a detail not shown here. Identical values can stand only once. Records with an inconclusive call do not appear. Where a structure was tested more than once in an assay, its records may differ in their call. Active and inactive are the calls of the source. The call rests on the fitted dose curve; in most records, active means well fitted curve in the direction sought with a large enough effect in the repeat runs; inconclusive means weak or mixed curves; inactive means no such curve, though single readings can be large; an effect the other way counts as inactive or inconclusive.

The nature of assay [1]: A CellTox Green Cytotoxicity Assay to monitor cytotoxicity in HEK293 cells - 40 hour (AID 1224871). Further: nearly all actives have a fitted effect of over 45% in size. A digest of the protocol:
(§1)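 Cytotoxicity was tracked continuously in HEK293 cells by a DNA-binding dye excluded from viable cells. Compounds were transferred in DMSO 5 h after seeding; fluorescence was recorded at intervals up to 40 h.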

Assay [2] is described as follows: qHTS RealTime-Glo MT Cell Viability Assay in HEK293 cells - 16 hour (AID 1224872). Further: nearly all actives have a fitted effect of over 50% in size. A digest of the protocol:
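HEK293 cells seeded with NanoLuc/prosubstrate reagent, rested 5 h at 37 C, then dosed and kept at 37 C up to 40 h. Nonlytic real-time luminescence from viable cells read at 0, 8, 16, 24, 32 and 40 h.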

Assay [3] can be described thus: qHTS RealTime-Glo MT Cell Viability Assay in HepG2 cells - 8 hour (AID 1224873). Further: nearly all actives have a fitted effect of over 55% in size. The method, boiled down:
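Real-time viability: cells seeded at 600 per well together with NanoLuc and cell-permeant prosubstrate, compounds added after 5 h incubation. Luminescence tracked at 0, 8, 16, 24, 32 and 40 h of exposure.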

A short description of assay [4]: qHTS RealTime-Glo MT Cell Viability Assay in HEK293 cells - 40 hour (AID 1224874). Further: nearly all actives have a fitted effect of over 50% in size. The following applies: RealTime-Glo luminescence; max response: stronger effect = lower value. The method, boiled down:
(§2)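 Nonlytic bioluminescent viability monitoring. HEK293 at 600 cells/well with reagent; 5 h settle; compound transfer by pintool; plates held at 37 C and read at set time points.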

Assay [5] can be described thus: A CellTox Green Cytotoxicity Assay to monitor cytotoxicity in HepG2 cells - 16 hour (AID 1224876). Further: nearly all actives have a fitted effect of over 45% in size. The method, boiled down: (§3)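 Real-time, homogeneous cytotoxicity readout: dead-cell DNA staining by CellTox Green in HepG2 monolayers, fluorescence measured at timed intervals up to 40 h of continuous compound exposure.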
The nature of assay [6]: qHTS RealTime-Glo MT Cell Viability Assay in HepG2 cells - 32 hour (AID 1224877). Further: nearly all actives have a fitted effect of over 55% in size. The method, boiled down:
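HepG2 cells (600/well) were dispensed with RealTime-Glo reagents, incubated 5 h at 37 °C, then treated with compounds in DMSO for up to 40 h. Nonlytic NanoLuc luminescence reflecting viable cells was read at each stated time point.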

The nature of assay [7]: A CellTox Green Cytotoxicity Assay to monitor cytotoxicity in HepG2 cells - 24 hour (AID 1224878). Further: nearly all actives have a fitted effect of over 45% in size. A digest of the protocol: as §3
Assay [8] in a line: A CellTox Green Cytotoxicity Assay to monitor cytotoxicity in HepG2 cells - 40 hour (AID 1224879). Further: nearly all actives have a fitted effect of over 40% in size. A digest of the protocol:
as §3

Assay [9] in a line: qHTS RealTime-Glo MT Cell Viability Assay in HEK293 cells - 0 hour (AID 1224880). Further: nearly all actives have a fitted effect of over 45% in size. A digest of the protocol:
as §2

The nature of assay [10]: A CellTox Green Cytotoxicity Assay to monitor cytotoxicity in HEK293 cells - 24 hour (AID 1224875). Further: nearly all actives have a fitted effect of over 45% in size. The method, boiled down: as §1
On the % scale 0 is the no-effect control and ±100 the full control effect; potency means the concentration at half of the fitted maximal effect.

As to `CCCCCCCCCCCCCl`, the Potency result was “inactive and 17.4 µM (active)” in assay [1]; “inactive and 13.8 µM (active)” in assay [5]; “inactive and 12.3 µM (active)” in assay [7]; “inactive and 12.3 µM (active)” in assay [8]. Moreover, the Potency result in assay [2], in assay [3], in assay [6] and in [9] was “inactive” each time. In assay [4], the max response was 0% (inactive) and 16.5% (inactive).
For `CC(C)=CC1C(C(=O)OCc2cccc(Oc3ccccc3)c2)C1(C)C` (stereo unspecified), the Potency entry in assay [1], in assay [2], in assay [3], in [10], in [5] and in assay [7] was “inactive” in each case. Further, the Potency entry in assay [8] and in [9] was “inactive” throughout. In [4], the max response was -1.31% (inactive) and -6.07% (inactive).
With `CC(C)Nc1ccc(Nc2ccccc2)cc1`, the Potency in [1] is 48.8 µM (active) and 49 µM (active); in assay [2], 17.3 µM (active) and 19.5 µM (active); in assay [4], 17.3 µM (active) and 17.4 µM (active); in [10] it was 48.8 µM (active) and 54.9 µM (active); in [5], “inactive and 49 µM (active)”; in [6], 54.7 µM (active). Further, the Potency in assay [7] was 43.6 µM (active); in assay [8], 43.6 µM (active); in assay [9], 7.73 µM (active) and 19.5 µM (active).
Turning to `CCOC(=O)c1ccccc1N`, the Potency result in assay [1], in [2], in assay [3], in assay [10] and in assay [9] was “inactive” in each case. The max response in assay [4] is -0.283% (inactive) and 0.344% (inactive). In addition, the Potency result is “inactive and 49 µM (active)” in assay [5]; “inactive and 49 µM (active)” in assay [7]; “inactive and 54.9 µM (active)” in assay [8].
As for `CN(C)c1nc(=O)n(C2CCCCC2)c(=O)n1C`, the Potency result in assay [1], in [2], in assay [3], in assay [10], in assay [5] and in assay [8] was “inactive” each time. For the same compound, the Potency result in assay [9] is “inactive”. The max response in assay [4] was 6.15% (inactive) and 0.589% (inactive).
With `O=S(=O)(O)C(F)(F)C(F)(F)C(F)(F)C(F)(F)C(F)(F)C(F)(F)C(F)(F)C(F)(F)F`, the Potency in assay [1] was 33 µM (active) and inactive and 21.9 µM (active); in assay [5], 18.6 µM (active) and inactive; in assay [7], 18.6 µM (active) and inactive; in [8], 16.5 µM (active) and inactive. Moreover, the Potency result in assay [2], in [3], in [6] and in [9] was “inactive” throughout. For the same compound, in [4], the max response is -24.5% (inactive) and 0.151% (inactive).
As to `O=C(O)CF`, the Potency entry in assay [1], in [2], in [3], in assay [10], in assay [5] and in [9] was “inactive” each time. Moreover, the max response in assay [4] is 2.85% (inactive) and 14% (inactive). Further, the Potency result in [7] is “inactive and 19.5 µM (active)”; in assay [8] it was “inactive and 19.5 µM (active)”.
On to `CCC/C=N/O`, for which the Potency entry in assay [1], in assay [2], in assay [3], in assay [10], in [5] and in assay [7] was “inactive” each time. The Potency result in [8] and in [9] was “inactive” in each case. For the same compound, the max response in assay [4] is -8.66% (inactive) and 0.163% (inactive).
As to `ClC(Cl)(Cl)c1ccccc1`, the Potency result in assay [1], in assay [2], in assay [3], in assay [10], in assay [5] and in assay [7] was “inactive” in each case. The Potency entry in [8] and in assay [9] was “inactive” in each case. Also, the max response in assay [4] was 8.54% (inactive) and -1.53% (inactive).
Consider `CNC(=O)CSP(=S)(OC)OC`, for which the Potency entry in [1], in assay [2], in [3], in [10], in assay [5] and in assay [7] was “inactive” in each case. Also, the Potency entry in [8] and in assay [9] was “inactive” throughout. The max response in assay [4] is -14.6% (inactive) and -0.812% (inactive).
Turning to `O=C1CCCO1`, the Potency result in assay [1], in [2], in [3], in assay [10], in assay [5] and in assay [7] was “inactive” each time. The Potency entry in assay [8] and in assay [9] was “inactive” in each case. Moreover, the max response in assay [4] is 17.8% (inactive) and -9.6% (inactive).
Regarding `COP(=O)(NC(C)=O)SC` (stereo unspecified), the Potency result in [1], in [2], in [3], in assay [10], in assay [5] and in assay [7] was “inactive” throughout. Besides, the Potency entry in [8] and in assay [9] was “inactive” each time. In addition, the max response in [4] is 1.36% (inactive) and 10.1% (inactive).
For the compound `CCCCOC(=O)COC(=O)c1ccccc1C(=O)OCCCC`, the Potency entry in [1], in assay [2], in assay [3], in [10], in assay [5] and in [7] was “inactive” each time. Further, the Potency result in assay [8] and in assay [9] was “inactive” in each case. For the same compound, the max response in [4] was -1.67% (inactive) and 1.98% (inactive).
For `CCCCOCCOC(C)=O`, the Potency result in assay [1], in [2], in [10], in assay [5], in [6] and in assay [7] was “inactive” in each case. In addition, the Potency result in [8] and in assay [9] was “inactive” each time. Moreover, in [4], the max response is 4.03% (inactive) and 1.95% (inactive).
For `Clc1ccccc1-c1nnc(-c2ccccc2Cl)nn1`, the Potency result in assay [1], in [2], in assay [3], in assay [10], in assay [5] and in assay [7] was “inactive” in each case. Besides, the Potency result in assay [8] and in assay [9] was “inactive” throughout. Besides, the max response in assay [4] was -1.79% (inactive) and -6.1% (inactive).
Take `Cc1ccc(N=CN(C)C=Nc2ccc(C)cc2C)c(C)c1`: the Potency entry in [1], in [10], in [5], in assay [6] and in [9] was “inactive” in each case. Further, the Potency in [2] was 43.8 µM (active) and 38.9 µM (active) and inactive; in assay [4], 43.8 µM (active) and 43.6 µM (active); in [7] it was 43.6 µM (active) and inactive; in assay [8] it was 43.6 µM (active) and inactive. In addition, in assay [4], the max response was -1.79% (inactive).
As to `CCC[CH2][Sn]([Cl])([CH2]CCC)[CH2]CCC`, the Potency is 491 nM (active) and 549 nM (active) in assay [1]; 390 nM (active) and 692 nM (active) in assay [2]; 3.47 µM (active) and 1.38 µM (active) in assay [3]; 310 nM (active) and 436 nM (active) in assay [4]; 979 nM (active) and 2.45 µM (active) in [10]; 1.74 µM (active) and 1.23 µM (active) in [5]. The Potency in assay [7] is 1.38 µM (active) and 2.19 µM (active); in assay [8] it was 1.38 µM (active) and 692 nM (active). Moreover, the Potency entry in assay [9] was “inactive”.
Consider `CC(C)(O)C#N`, for which the Potency result in [1], in assay [2], in [3], in assay [10], in [5] and in assay [7] was “inactive” each time. Besides, the Potency entry in assay [8] and in assay [9] was “inactive” throughout. In assay [4], the max response is 1.12% (inactive) and 7.67% (inactive).
Consider `CC(C)COC(=O)c1ccccc1C(=O)OCC(C)C`, for which the Potency entry in assay [1], in assay [2], in [3], in assay [10], in assay [5] and in assay [7] was “inactive” each time. The Potency result in assay [8] and in assay [9] was “inactive” each time. In addition, the max response in assay [4] is 8.51% (inactive) and 5.74% (inactive).
